# PubChem BioAssay (NCATS)
# Inconclusive results are not listed. Entries that show only a call come without a potency. Calls of active or inactive are those of the source. Calls come from the whole dose curve; as a rule, active = well fitted curve in the direction sought with a large enough effect; inconclusive = small, poorly fitted or top-dose-only effect, or another doubt; inactive = no such curve, though single readings can be large; an effect the other way counts as inactive or inconclusive.
# Test system: not listed separately
# Assay: Primary qHTS for inhibitors of nuclear receptor binding SET domain protein 2 (NSD2) in an RCH-ACV wild type WT cells (2C) (AID 1645877); note: nearly all actives have a fitted effect of over 70% in size; note: potency is the fitted concentration of half-maximal effect
# Details: RCH-ACV (leukaemia line) NSD2 WT (2C) viability, CellTiter-Glo, 72 h; series mostly up to 44.9 µM
row,SMILES,Potency
1,O=C(O)c1ccc(S(=O)(=O)N(Cl)Cl)cc1,inactive
2,NCCNC(=O)c1ccc(Cl)cn1,inactive
3,CC(=O)Nc1ncc([N+](=O)[O-])s1,inactive
4,COc1ccc2c(c1)c1c3n2CCN(C)C3=NCC1,inactive
5,CCCCCCCCCCCCCCC[C@H](O)[C@@H](N)CO,5.96 µM (active)
6,CC(C)(C)NC[C@H](O)COc1nsnc1N1CCOCC1,inactive
7,Cc1cccc(C)c1NC(=O)CN1CCCC1,inactive
8,CC1CCc2c(N3CCC(O)CC3)c(F)cc3c(=O)c(C(=O)O)cn1c23 (stereo not given),inactive
9,Nc1nc(N)c(-c2ccccc2)s1,inactive
10,CCN(CC)CCNC(=O)COc1ccc(OC)cc1,inactive
11,Oc1ccccc1C=NCc1ccccc1,inactive
12,Cc1cc2c(OCC(CNC(C)(C)C)OC(=O)c3ccccc3)cccc2[nH]1 (stereo not given),inactive

# Target: Glutathione peroxidase 1 (Homo sapiens) (UniProt P07203)
# Sequence (P07203 whole entry, looked up): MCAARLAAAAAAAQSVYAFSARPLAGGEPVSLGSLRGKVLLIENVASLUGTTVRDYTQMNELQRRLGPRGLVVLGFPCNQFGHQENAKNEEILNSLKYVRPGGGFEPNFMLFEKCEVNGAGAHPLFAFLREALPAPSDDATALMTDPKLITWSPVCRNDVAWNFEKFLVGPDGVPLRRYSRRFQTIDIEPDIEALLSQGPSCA
# Assay: Primary qHTS Assay for Inhibitors of Recombinant Selenoprotein Glutathione Peroxidase 1 (GPX1) (AID 1845191); note: nearly all actives have a fitted effect of over 65% in size
# Details: recombinant GPX1, GR-coupled NADPH fluorescence, 15 min; series mostly up to 48.8 µM
# How it was run: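 GR-coupled assay: compounds preincubated 30 min at room temperature with GPX1, then reaction started with CHP; final 10 nM GPX1, 1 mM GSH, 0.5 mM CHP, 0.5 mM NADPH, 100 nM GR, 0.01% BSA, pH 7.5 Tris buffer. NADPH fluorescence (340/450 nm) read at 0 and 15 min.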
row,SMILES,Potency
1,CCOCCn1c(N2CCCN(C)CC2)nc2ccccc21,inactive
2,NS(=O)(=O)c1cc2c(cc1Cl)NC(CC1CCCC1)NS2(=O)=O (stereo not given),inactive
3,CC(=O)OCC(=O)[C@H]1CC[C@H]2[C@@H]3CCC4=CC(=O)CC[C@]4(C)[C@H]3CC[C@]12C,inactive
4,c1ccc(CC2=NCCN2)cc1,inactive
5,CCCCC(CC)COC(=O)c1ccc(N(C)C)cc1 (stereo not given),inactive
6,CC(=O)O[C@H]1C[C@@H]2CC[C@@H]3[C@H](CC[C@@]4(C)[C@H]3C[C@H]([N+]3(C)CCCCC3)[C@@H]4OC(C)=O)[C@@]2(C)C[C@@H]1N1CCCCC1,inactive
7,CC(C)(C)NC[C@H](O)COc1nsnc1N1CCOCC1,inactive
8,CC1CCc2c(N3CCC(O)CC3)c(F)cc3c(=O)c(C(=O)O)cn1c23 (stereo not given),inactive
